PubChem BioAssay AID686971 (National Center for Advancing Translational Sciences (NCATS), 2013)
Hit rate of the full screen: of about 360,000 compounds, about 7,500 (2.1%) were called active. Where a call stands in place of a potency, no number is given. Roughly 8% stayed inconclusive and do not appear here. Calls follow the shape of the dose curve; as a rule, active = well fitted cell-killing curve with a large enough effect; inconclusive = small, poorly fitted or top-dose-only effect, or effect the other way, or another doubt; inactive = no such curve, though single readings can be large or run the other way. Many of the other results were omitted from the sample, so actives are more common in it than they were.
Potency is read from the fitted curve at half-maximal effect.

Assay: qHTS for induction of synthetic lethality in tumor cells producing 2HG: qHTS for the HT-1080-IDH1KD cell line
Details: HT-1080 IDH1 knockdown viability, ATP luminescence, 48 h; series mostly up to 46.1 µM
Procedure, shortened: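 Assay cells: HT-1080 with IDH1 knockdown, 750 per well, RPMI/5% FBS. Exposure: 48 h at 37 °C following 2 h pre-incubation. Read: CellTiter-Glo luminescence; fitted concentration-response, curve class assigned.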
In the case of COc1ccc(S(=O)(=O)N2CCC(C(=O)NCCC(=O)Nc3ccccc3OC)CC2)cc1, the Potency is reported as “inactive”. For CCCCC(=O)N(C)c1c(CC)nc2c(OCc3ccc(S(C)(=O)=O)cc3)cccn12, the Potency was “inactive”. With Cc1ccc(C(=O)N/C(=C/c2ccc(-c3cccc([N+](=O)[O-])c3)o2)C(=O)NCCCN(C)C)cc1 the Potency was 14.6 µM (active). In the case of Cc1cc(C)n(CC(O)CN(c2ccccc2)S(=O)(=O)c2ccc3ccccc3c2)n1 (centres undefined), the Potency is reported as “inactive”. In the case of O=[N+]([O-])c1ccc(CN2CC(N3CCC(c4ccccc4)CC3)CS2(=O)=O)cc1 (centres undefined), the Potency is reported as “inactive”. For Cc1cc(Cl)ccc1-c1nc(NCCN(C)C)nc2ccsc12, the Potency was 23.1 µM (active). With O=C(Nc1cccc(Cc2ccccc2)c1)Nc1ccc2nc([C@@H]3O[C@H](CO)[C@@H](O)[C@H](O)[C@H]3O)[nH]c2c1 the Potency was “inactive”. For CNc1cncc(-c2ccc(NS(C)(=O)=O)cc2)n1, the Potency was 5.8 µM (active). For NS(=O)(=O)c1ccc(CCNc2nc(C(F)(F)F)nc3ccccc23)cc1, the Potency was “inactive”. For CCCCN(C(C)=O)c1ccc2c(c1)C1CC2CCN1Cc1ccccc1 (centres undefined), the Potency was “inactive”. In the case of Cc1cc(Br)ccc1NC(=O)CCCOc1cc(=O)n(C)c2ccccc12, the Potency is reported as “inactive”. With Cc1nc(-c2ccc(Cl)cc2)sc1C(=O)NN the Potency was 10.3 µM (active). With C/C(=N\NC(=O)Cc1ccc(Cl)cc1)c1ccccn1 the Potency was 2.51 µM (active). For CC(C)(C)CC(C)(C)NCC(O)COCCOc1ccc(Br)cc1 (centres undefined), the Potency was 20.6 µM (active). For Cc1cc(C)c2cc(C#N)c(N3CCNCC3)nc2c1, the Potency was “inactive”. For CCOC(=O)C1(C)CCCN(C(=O)c2ccc(N(C)C)cc2)C1 (centres undefined), the Potency was “inactive”. In the case of O=C1COc2ccc(S(=O)(=O)Nc3ccc(OC(F)(F)F)cc3)cc2N1, the Potency is reported as “inactive”. For CCCCN1C(=O)C(CC(=O)NCc2cccs2)CC(C(=O)N2CCOCC2)=C1C (centres undefined), the Potency was “inactive”. For COc1ccc(NC(=S)NCc2cccs2)c(OC)c1, the Potency was “inactive”. With CCCc1ccc(C(O)c2ncc(-c3cccc(OC)c3)[nH]2)cc1 (centres undefined) the Potency was “inactive”. For CSc1ncccc1C(=O)N1CCCC(Nc2ccc(F)c(F)c2)C1 (centres undefined), the Potency was “inactive”. With Cc1cc(NC(=O)CCC(=O)N(c2ccccc2)C(C(=O)NC2CCCC2)c2ccncc2)no1 (centres undefined) the Potency was “inactive”. With C[C@@H]1CN([C@@H](C)CO)C(=O)CCCn2nncc2CO[C@H]1CN(C)Cc1ccc(C(F)(F)F)cc1 the Potency was “inactive”. For Cc1sc2nc(-c3ccccc3F)oc(=O)c2c1C, the Potency was “inactive”. In the case of COc1ccc(NC(=O)NCc2ccc3c(c2)OCO3)c(OC)c1, the Potency is reported as “inactive”. In the case of C[C@H]1CN([C@@H](C)CO)C(=O)c2cc(-c3ccccc3F)cnc2O[C@H]1CN(C)C(=O)C1CCOCC1, the Potency is reported as “inactive”. With Cc1ccc(OCC(=O)NCCCNC(=O)c2cccnc2)cc1C the Potency was 18.4 µM (active). With N#Cc1c(NC(=O)C2CCCO2)sc2c1CCCCC2 (centres undefined) the Potency was “inactive”. For O=C(NNC(=O)c1ccccc1O)c1ccccc1O, the Potency was 9.2 µM (active). In the case of Nc1nc2c(ncn2[C@@H]2O[C@H](CNCc3ccc(OCCCN4CCOCC4)cc3)[C@@H](O)[C@H]2O)c(=O)[nH]1, the Potency is reported as “inactive”. In the case of CCCCc1ccc(S(=O)(=O)NC(=O)C2(C)CCN2C(=O)c2ccccc2)cc1 (centres undefined), the Potency is reported as “inactive”. For COc1cc(C(O)c2nc(-c3cccc(C(=O)O)c3)cs2)ccc1F (centres undefined), the Potency was “inactive”. For COC(=O)C1(C(=O)OC)C/C=C\CN(S(=O)(=O)c2ccccc2[N+](=O)[O-])CCC1, the Potency was “inactive”. In the case of O=C(Nc1ccc(Br)cn1)c1ccc([N+](=O)[O-])o1, the Potency is reported as 10.3 µM (active). In the case of COc1ccc(/C=N/Nc2cc(N3CCOCC3)nc(C)n2)c(OC)c1, the Potency is reported as “inactive”. With O=C(O)CCn1cc(/C=C/C(=O)c2ccc(Cl)cc2)c(-c2cccc(Br)c2)n1 the Potency was 23.1 µM (active). With Cc1[nH]n(-c2ccc([N+](=O)[O-])cc2)c(=O)c1C=NCCN1CCN(C(=O)c2ccccc2F)CC1 the Potency was “inactive”. With CCc1cccc(CC)c1N1C(=O)CC(Sc2ccccc2N)C1=O (centres undefined) the Potency was “inactive”. In the case of COc1ccc(OC)c(S(=O)(=O)n2c([N+](=O)[O-])cnc2C)c1, the Potency is reported as “inactive”. For Cc1cccc(CN2CCN(C3CN(Cc4cn(Cc5ccccc5F)nn4)S(=O)(=O)C3)CC2)c1 (centres undefined), the Potency was “inactive”. With CC1C(=O)N(Cc2cn(CC3CCCCC3)nn2)CCS(=O)(=O)N1Cc1ccc(-c2cccc(N(C)C)c2)cc1 (centres undefined) the Potency was “inactive”. With Clc1ccc(CN2CCN(/N=C/c3cccnc3)CC2)cc1 the Potency was “inactive”. With Cc1ccc(S(=O)(=O)N2CCOCC2)cc1NC(=O)c1ccncc1 the Potency was “inactive”. With O=C(Nc1cccc2ccccc12)c1[nH]c(-c2ccccc2)c2c1C(=O)N(C1CC1)C2=O the Potency was “inactive”. In the case of O=C(CN1CCCCCC1)N1c2ccccc2Sc2ccc(C(F)(F)F)cc21, the Potency is reported as 11.2 µM (active). In the case of Nc1c(-c2ccccc2)nnn1Cc1ccccc1, the Potency is reported as “inactive”. In the case of O=C(NCCc1ccc(Cl)cc1)c1cccc(N2CCCC2=O)c1, the Potency is reported as “inactive”. With CCc1nc2c(OCCOc3ccccc3)cccn2c1N(C)C(=O)c1ccccc1F the Potency was “inactive”. For CCc1nc2ccc(C(=O)N3CCC(O)(Cc4ccccc4)CC3)cn2c1N(C)C(=O)Cc1ccccc1, the Potency was “inactive”. In the case of CC(C)CC[n+]1ccn(C2=C([O-])c3ccccc3C(=O)/C2=N\S(=O)(=O)c2ccccc2)c1, the Potency is reported as 11.2 µM (active). In the case of Cc1sc2ncnc(SCC(=O)NC3CCS(=O)(=O)C3)c2c1C (centres undefined), the Potency is reported as “inactive”. In the case of COc1ccc(C2CC(c3ccccc3)=NN2C(=O)COC(=O)COc2ccccc2)cc1 (centres undefined), the Potency is reported as “inactive”. For O=C(Nc1ccc(Cl)cc1)Nc1nnc(/C=C/c2ccccc2)s1, the Potency was “inactive”. With O=C(Nc1cccc(C(=O)O)c1)/C(=C\c1ccccc1)NC(=O)c1ccc(Br)o1 the Potency was “inactive”. In the case of CCCS(=O)(=O)NC(=O)C1(C)CCCN(C(=O)c2ccnc(Cl)c2)C1 (centres undefined), the Potency is reported as “inactive”. With CC1(C(=O)Nc2ccccc2Br)CCN1C(=O)CC1CC1 (centres undefined) the Potency was “inactive”. For CC(=O)c1cc(CN2CCC(C(=O)Nc3cccc(-c4cscn4)c3)CC2)cs1, the Potency was “inactive”. With Cc1cc(C(=O)CCC(=O)NNC(=O)c2ccccc2O)c(C)s1 the Potency was “inactive”. In the case of O=C(NCc1cccnc1)c1cc(C2CCCN(C(=O)CCCc3ccccc3)C2)on1 (centres undefined), the Potency is reported as “inactive”. In the case of COc1cccc(NC(=O)Nc2ccc(F)cc2)c1, the Potency is reported as “inactive”. For CC1(C(=O)NCc2ccc3c(c2)OCO3)CCN1C(=O)Cc1cccc2ccccc12 (centres undefined), the Potency was “inactive”. For CC(=O)Nc1cc(-c2ccc(N3CCN(C)CC3)cc2)cn2c(-c3cccc(C(=O)N(C)C)c3)cnc12, the Potency was “inactive”. With CC(=O)Nc1ccc(CNc2nc(NCCN(C)C)nc3cc(-c4ccccc4)sc23)cc1 the Potency was 20.6 µM (active). For CCOC(=O)C1CCN(C(=O)Nc2ccc(C)c(Cl)c2)CC1, the Potency was “inactive”. For CCOc1cc(-c2cc(-c3ccc(NC(C)=O)cc3)nc(N)c2C#N)ccc1O, the Potency was “inactive”. For Cc1cccc(C(=O)OCC(=O)Nc2sccc2C(N)=O)c1C, the Potency was “inactive”. In the case of O[C@@H]1C[C@H](c2ccccc2)N(Cc2cccs2)C[C@H]1n1cc(C2CC2)nn1, the Potency is reported as “inactive”. With O=C(N/N=C/c1cccc(O)c1)c1cc2c(ccc3ccccc32)o1 the Potency was “inactive”. For Cc1ccc(-c2c(N)nc3ncccn23)cc1, the Potency was “inactive”. For COc1ccc(-n2c(-c3ccc(Cl)cc3)n[nH]c2=S)c(OC)c1, the Potency was “inactive”. For Cc1ccc(S(=O)(=O)N2CC[C@H]3[C@@H](C2)C(=O)C[C@@H](c2ccccc2)N3S(=O)(=O)c2ccc(C)cc2)cc1, the Potency was “inactive”. For COc1ccc(NC(=O)C2(C)Cc3c(-c4ccc(C(N)=O)cc4)ccnc3O2)cc1 (centres undefined), the Potency was “inactive”. For O=C(Nc1cccc(-c2cscn2)c1)C1CCN(Cc2ccsc2)CC1, the Potency was “inactive”. For Cc1ccc(-c2nc3c(Cl)cc(C(F)(F)F)cn3c2Cc2cccc(Cl)c2)cc1, the Potency was “inactive”. For O=C1c2ccccc2-c2ccccc2NC1O (centres undefined), the Potency was “inactive”. With CCCNC(=O)C1(C)CCCN(C(=O)c2oc3ccccc3c2C)C1 (centres undefined) the Potency was “inactive”. For COC(=O)[C@]12CCCCC=C1N(CCC1=CCCCC1)C(=O)[C@H](CC(=O)N1CCSCC1)C2, the Potency was “inactive”. In the case of CC(=O)Nc1ccc(SCC(=O)NC(=O)c2ccc(Cl)cc2)cc1, the Potency is reported as “inactive”. In the case of Oc1ccc(N=Nc2nccs2)c(O)c1, the Potency is reported as 4.11 µM (active). In the case of CC1(C(=O)NS(=O)(=O)Cc2cccc(Cl)c2)CCN1C(=O)Cc1ccc(Cl)cc1Cl (centres undefined), the Potency is reported as “inactive”. For C[C@H]1CN([C@@H](C)CO)C(=O)c2cc(C3=CCCCC3)cnc2O[C@@H]1CN(C)C(=O)Cc1ccccc1, the Potency was “inactive”. With COc1cccc(CN(C)C(=O)CC[C@H]2O[C@@H](n3cnc4c(NC(=O)c5ccccc5)ncnc43)[C@H](O)[C@@H]2O)c1 the Potency was “inactive”. In the case of CC1(c2ccccc2)NC(=O)N(CC(=O)Nc2cc(Cl)ccc2N2CCOCC2)C1=O (centres undefined), the Potency is reported as “inactive”. In the case of CCC(C(=O)NCc1ccccc1)n1c(Cc2cc(F)cc(F)c2)nc2ccccc21 (centres undefined), the Potency is reported as “inactive”. In the case of O=C(NCCc1ccccc1)c1cccc(NC(=O)c2ccccc2)c1, the Potency is reported as “inactive”. In the case of O=C(Oc1ccc(-c2nc(-c3ccccn3)no2)cc1)c1ccccc1, the Potency is reported as 2.31 µM (active). In the case of COc1cc(/C=N/NC(=O)c2ccoc2C)ccc1OCCN1CCCCC1, the Potency is reported as “inactive”. For Cc1[nH]c2ccccc2c1C(=O)CN1CCCC(C)C1 (centres undefined), the Potency was “inactive”. For O=S(=O)(Nc1ccc(O)c2ccccc12)c1ccc(OC(F)(F)F)cc1, the Potency was 20.6 µM (active). With CCN(CC)CCN(C)C(c1ccnc2ccccc12)c1nnnn1-c1ccc2c(c1)OCCO2 (centres undefined) the Potency was “inactive”. In the case of Cc1ccc(NNC(=O)c2cccs2)cc1Cl, the Potency is reported as 5.8 µM (active). In the case of Cc1ccc(S(=O)(=O)Oc2ccc(/C=N/NC(=O)c3ccncc3)cc2)cc1, the Potency is reported as “inactive”. For C[C@H]1CN([C@@H](C)CO)C(=O)CCCn2cc(nn2)CO[C@@H]1CN(C)S(=O)(=O)c1ccc(-c2ccccc2)cc1, the Potency was “inactive”. In the case of Cn1c(Cc2cccc3ccccc23)nnc1SCC(=O)N1CCN(c2cccc(Cl)c2)CC1, the Potency is reported as 20.6 µM (active). In the case of CCOC(=O)[C@]12CCCC=C1N(CCC1=CCCCC1)C(=O)[C@H](CC(=O)N1CCCCC1)C2, the Potency is reported as “inactive”. With OC[C@H]1O[C@@H](c2nc(-c3nc(-c4ccc(F)cc4)no3)cs2)[C@H](O)[C@@H](O)[C@H]1O the Potency was “inactive”. In the case of CCc1nc2c(OCc3ccc(C(=O)OC)cc3)cccn2c1N(C)C(=O)C(C)C, the Potency is reported as “inactive”. With Cn1c(=O)n(Cc2ccco2)c(=N)c2c3c(sc21)CCCC3 the Potency was “inactive”. For COc1ccccc1CNC(=O)c1cc(=O)c2ccccc2o1, the Potency was “inactive”.
